In the library only some 3.4% were active in any assay of this set; here they are far more common.
MITF act: increases MITF-driven TRPM1 promoter luciferase signal | AID 588334 | hit rate 0.75% among 300,000 | SK-MEL-5 TRPM1-promoter luciferase, 24 h; % of positive control, neutral wells = 0 | activation, % at 12.5 µM;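 active = mean activation of at least 80% with every replicate also reaching 80%; inconclusive = mean reaches 80% but some replicate falls short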;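 note: 0% = neutral control wells and 100% = parthenolide positive control wells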
miR-122 sensor: miR-122 inhibition in Huh7 cells | Huh7 miR-122 Renilla luciferase sensor, 48 h; neutral wells = 0, positive control = 100 | activation (reporter increase), % at 12.5 µM | hit rate 0.3% among 340,000;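 active = mean replicate activation score at least 90 and every replicate individually at or above 90; inconclusive = only one of the two criteria met; inactive = neither criterion met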;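 note: higher luciferase means less miR-122 activity so hits act as miR-122 inhibitors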
HIV Env fusion: blocks HIV Env-driven cell-cell fusion; HeLa-JRFL Env/CEM21 cell fusion, luciferase; inhibition, % at 12.3 µM; hit rate 1.1% among 360,000; AID 651610;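 active = mean replicate inhibition score of at least 50 and every replicate individually at or above 50; inconclusive = only one of the two criteria met; inactive = mean below 50 and not all replicates reaching 50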;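 note: 0% = plate neutral controls and 100% = maraviroc near 300 nM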
Wnt bcat act: activates Wnt/beta-catenin signaling in a reporter cell assay; hit rate 1.2% among 300,000; activator, plate reader; activation, % at 9.35 µM; AID 743398; in the data active = activation above about 30%, passing the limit was not always enough; inconclusive = no clear call, values can overlap the other calls;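 note: 0% = neutral control wells and 100% = positive control wells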
esBAF inh: inhibitors of esBAF chromatin remodeling in mouse ES cells. Bmi1-luciferase knock-in reporter, 24 h; 100% = twice the neutral-well signal. reporter increase, % at 12.5 µM. hit rate 2% among 350,000; in the data active = activation above about 40%; inconclusive = no clear call, values can overlap the other calls;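 note: 0% = median of the plate's neutral control wells and 100% = double that signal; a rise in the Bmi1 reporter signal indicates esBAF inhibition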
An asterisk follows results filed as active; u = inconclusive; x = no result given; [ ] = dose if it differs, or a comment.

SMILES	MITF act	miR-122 sensor	HIV Env fusion	Wnt bcat act	esBAF inh
CN(C)c1ccc(O)c2c1CC1CC3[C@@H](N(C)C)C(=O)C(C(N)=O)=C(O)[C@]3(O)C(=O)C1=C2O (some centres not stated)	-12	-19	73*	-4	17
C[C@@H]1CN([C@H](C)CO)C(=O)c2cc(NC(=O)CCN3CCOCC3)ccc2O[C@H]1CN(C)S(C)(=O)=O	x	-5[16.7 µM]	3[16.7 µM]	x	-4
CN1C[C@@H](O)COC[C@H]2O[C@H](CC(=O)N3CCN(c4ccccc4)CC3)CC[C@@H]21	x	5[16.7 µM]	14[16.7 µM]	x	5
Cc1ccc(C(=O)OCC(=O)Nc2ccc3c(c2)OCO3)o1	-1	-14	-47	1	-2
CO[C@H]1CN(C)C(=O)c2cc(NC(=O)Nc3c(C)noc3C)ccc2OC[C@H](C)N(CC2CC2)C[C@@H]1C	x	x	x	x	-2
C[C@H]1CN([C@@H](C)CO)C(=O)Cc2cc(NS(=O)(=O)c3ccccc3)ccc2O[C@@H]1CN(C)Cc1ccc(C(=O)O)cc1	x	13[16.7 µM]	-31[16.7 µM]	x	-3
CCOc1ccc(C2CC(c3ccccc3C)n3nc(N)nc3N2)cc1 (configuration not stated)	x	-7	65*	-2	1
C[C@H](CO)N1C[C@H](C)[C@H](CN(C)C(=O)CC2CC2)Oc2cc(-c3cncnc3)ccc2S1(=O)=O	x	-2[16.7 µM]	-8[16.7 µM]	x	-2
CCOC(=O)c1c(C)[nH]c(C(=O)COC(=O)C2(C)CC2(Cl)Cl)c1C (configuration not stated)	78	7	-246	50*	76*
CCCN(C)C[C@@H]1Oc2cc(-c3ccccc3C)ccc2S(=O)(=O)N([C@H](C)CO)C[C@@H]1C	x	x	-2[16.7 µM]	x	-6
Cc1ccc(NC(=O)N2CCc3ccccc32)cc1C	37	x	-206	-1	x
O=C(Nc1cccc([N+](=O)[O-])c1)Nc1ccc2c(c1)OCCO2	90*	x	-125	10	x
COCC(=O)N(C)C[C@@H]1Oc2ncc(-c3ccc(C#N)cc3)cc2C(=O)N([C@H](C)CO)C[C@H]1C	x	-3[16.7 µM]	-12[16.7 µM]	x	5
COc1ccc2cc(C(N)=O)c(=Nc3ccccc3)oc2c1	102*	x	4	u	x
Fc1ccc(Oc2ccnc(Cl)n2)c(Cl)c1	x	x	4	44*	x
CCOc1ccc(NC(=O)c2ccccc2-c2ccccc2C(=O)O)cc1	85*	3	-54	13	27
O=C(Nc1nc2ccccc2s1)c1ccc(F)cc1	29	x	-154	47*	10
O=C(C[C@@H]1CC[C@H]2[C@@H](COC[C@H](O)CN2C(=O)c2ccc(F)cc2)O1)N1CCCCC1	x	4[16.7 µM]	-6[16.7 µM]	x	0
COc1ccc(-c2nc(-c3cccc(C)c3)no2)cc1OC	38	x	x	17	46*
Cc1ccc(S(=O)(=O)N(C)C[C@@H]2OCCCC[C@H](C)Oc3ccc(N(C)C)cc3C(=O)N([C@@H](C)CO)C[C@@H]2C)cc1	x	-3[16.7 µM]	-7[16.7 µM]	x	-1
CCN(CC)C(=O)c1cccc(-c2csc(C(O)c3ccco3)n2)c1 (configuration not stated)	x	-1	-13	-2	-1
CCCC(=O)Nc1ccc(C(=O)COC(=O)C2CC2)cc1	73	0	x	48*	39
Cc1ccc(C(=O)Nc2cccc(C(=O)O)c2)cc1	x	x	117*	x	x
CC(=O)c1ccc(-n2c(SCC(=O)c3c[nH]c4ccccc34)nc3ccccc3c2=O)cc1	-9	x	-1	45*	x
O=C(Cc1ccc(Cl)cc1Cl)Nc1ccncc1	-15	4	73*	-3	-22
SMILES	MITF act	miR-122 sensor	HIV Env fusion	Wnt bcat act	esBAF inh
C[C@@H]1CCCCO[C@@H](CN(C)C(=O)Nc2ccc3c(c2)OCO3)[C@H](C)CN([C@@H](C)CO)C(=O)c2cc(NC(=O)Nc3ccc(F)cc3)ccc2O1	x	-13[16.7 µM]	-11[16.7 µM]	x	1
COc1ccc2nc(NC(=O)c3ccc4ncsc4c3)sc2c1	u	3	x	x	67*
Cc1ccnc(NC(=O)COc2ccccc2[N+](=O)[O-])c1	25	x	-25	x	x
Nc1nc(-c2ccccc2)c(-c2ccccc2)o1	x	2	7	2	x
COc1cccc(-c2cnc3c(c2)C(=O)N([C@@H](C)CO)C[C@@H](C)[C@@H](CN(C)Cc2ccc(F)cc2)O3)c1	x	3[16.7 µM]	31[16.7 µM]	x	4
CCC(C)(C)NC(=O)C(c1ccc(C)cc1)N(CC1CCCO1)C(=O)CNC(=O)c1cccs1 (configuration not stated)	-1	1	23	x	5
NNC(=O)c1ccc(COc2ccc3c(c2)CCC3)o1	20	x	-22	x	x
O=[N+]([O-])c1ccc(N/N=C\c2cccnc2)nc1	99*	x	-66	9	x
COc1ccccc1Nc1nc(-c2cccs2)cs1	62	3	x	22	52*
O=C(Nc1nc2ccc(Cl)cc2s1)c1ccco1	14	116*	-161	u	x
O=C(OCc1nc2ccsc2c(=O)[nH]1)c1ccc(Cl)nc1	-8	-2	1	41*	-1
C[C@@H]1CN([C@@H](C)CO)C(=O)CCCn2cc(nn2)CO[C@H]1CN(C)C	x	6[16.7 µM]	x	x	-2
C[C@@H]1CCCCO[C@H](CN(C)Cc2ccc(C(F)(F)F)cc2)[C@@H](C)CN([C@@H](C)CO)C(=O)c2cc(NS(C)(=O)=O)ccc2O1	x	3[16.7 µM]	0[16.7 µM]	x	-3
c1ccc(Sc2ncnc3c2oc2ccccc23)cc1	52	-2	x	x	71*
O=C(CCN1CCCCC1)NCC[C@@H]1CC[C@H](NC(=O)C2CCOCC2)[C@H](CO)O1	x	x	-22[16.7 µM]	x	6
COCCNc1oc(-c2ccccc2Cl)nc1C#N	31	1	-16	-4	55*
CS(=O)(=O)Nc1ccc2c(c1)[C@H]1C[C@@H](CC(=O)NCc3ccccc3F)O[C@H](CO)[C@H]1O2	x	4[16.7 µM]	x	x	-3
NC(=O)c1cc2ccc(O)cc2oc1=Nc1ccccc1	45	5	x	15	31
COCCn1c(C)cc(C2=NNC(=Nc3ccc(Cl)cc3Cl)SC2)c1C	-14	-2	-83	x	5
CNC[C@H]1OCCCC[C@H](C)Oc2ccc(NS(=O)(=O)c3ccccc3)cc2C(=O)N([C@@H](C)CO)C[C@H]1C	x	1[16.7 µM]	10[16.7 µM]	x	-6
COc1cccc(S(=O)(=O)N(C)C[C@H]2Oc3cc(C4=CCCC4)ccc3S(=O)(=O)N([C@H](C)CO)C[C@@H]2C)c1	x	-6[16.7 µM]	63*[16.7 µM]	x	8
CN(C)c1ccc(C(CN)c2c[nH]c3ccccc23)cc1 (configuration not stated)	15	x	-25	-8	39*
COc1ccc(-c2csc(NC(=O)CC(C)C)n2)cc1	64	-6	-47	53*	x
O=C(C[C@@H]1C[C@@H]2c3cc(NC(=O)C4CCC4)ccc3O[C@@H]2[C@@H](CO)O1)NCc1ccc2c(c1)OCO2	x	-3[16.7 µM]	79*[16.7 µM]	x	-1
FC(F)(F)c1nc(-c2cccnc2)ncc1-c1nnnn1-c1ccccc1	x	2	0	-8	7
Cc1noc(C)c1NC(=O)N(C)C[C@@H]1Oc2ccc(N(C)C)cc2CC(=O)N([C@H](C)CO)C[C@H]1C	x	-5[16.7 µM]	-6[16.7 µM]	x	-2
CS(=O)(=O)N1[C@@H]2Cn3c(cccc3=O)[C@H]1[C@@H](C(=O)NCc1ccccc1)[C@@H]2CO	x	x	17[16.7 µM]	x	-2
Cc1ccc(C(=O)Nc2cccc(C(=O)NC3CCCC3)c2)cc1	33	2	x	2	50*
